Only some compounds are listed: those with a hit (about 3.6% of all), similar ones and a draw of the others.
mHTT-CaM PPI inh – inhibitors of human mutant huntingtin-calmodulin interaction | P42858 | AlphaScreen His-mHTT/GST-CaM binding, luminescence | inhibition, % at 15 µM | 3.6% of 190,000 active | AID 1671202;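 also: 0% = both proteins with DMSO and 100% = one protein alone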
Pf apPOL inh – Pf-apPOL DNA polymerase inhibition | Recombinant Pf-apPOL, molecular beacon fluorescence, 1.5 h | inhibition, % at 10 µM | 0.25% of 210,000 active | AID 1794808
* marks the source's active call; other numbers are inactive results; / = no result shown; + = active, no number. Rule as the data show it: active = inhibition above about 50%; inactive = the rest.

SMILES | mHTT-CaM PPI inh | Pf apPOL inh
COc1c(C(=O)N2CCOCC2)sc2ccc(F)cc12 | -4.8 | -1.3
CCCC(=O)NC(c1ccc(OC)cc1)c1cc(Cl)c2cccnc2c1O (stereo not drawn) | 25.0 | 10.6
COc1ccccc1C1CC(c2cccc(F)c2)=NN1C(=O)CN1CCOCC1 (stereo not drawn) | 65.7* | -3.2
COc1ccc(NC(=O)COc2ccc(Br)cc2C)cc1 | -7.9 | -1.2
CCOC(=O)CC(=O)CSc1nc(-c2ccccc2)ns1 | -10.3 | 5.3
O=C(NC1CC2CC1N(S(=O)(=O)c1cc(F)cc(F)c1)C2)c1ccccc1 (stereo not drawn) | -3.0 | -3.3
O=C(NCc1ccc2c(c1)OCO2)c1ccc(-c2ccsc2)nc1 | -0.5 | 0.9
Cc1cccc(NC2=C(NCCO)C(=O)c3ccccc3C2=O)c1 | 74.1* | -4.7
Cc1ccc(C(=O)N2N=C(c3ccc(Br)cc3)CC2c2ccco2)cc1 (stereo not drawn) | 78.0* | -3.4
O=C(Nc1ccc2c(c1)CCC2)c1ccnc(N2CCNC(c3ccccc3)C2)c1 (stereo not drawn) | 81.6* | -4.4
CC1CCCCC1NC(=O)CCN1N=C(c2ccccc2)CCC1=O (stereo not drawn) | 7.0 | -19.8
Cc1ccc(S(=O)(=O)N(CC(=O)NC2CC2)Cc2ccc(Cl)cc2)cc1 | -5.6 | -0.9
Cn1c(C2CCN(C(=O)Nc3cc(Cl)ccc3Cl)CC2)cc(=O)n2nccc12 | -6.4 | -3.2
c1ccc(Cn2c(-c3ccccc3)csc2=Nc2ccccc2)cc1 | -2.3 | /
COc1ccc(NC(=O)CCC2CCCCC2)cc1OC | 9.0 | -1.7
Oc1cccc(C2c3cccn3CCCN2Cc2cc(Cl)ccc2O)c1 (stereo not drawn) | 100.3* | -1.6
COc1ccc(NC(=O)N2CC3CCCN3c3ccccc32)c(OC)c1 (stereo not drawn) | 89.8* | 0.5
O=C(Nc1ccc([N+](=O)[O-])cc1O)C1C2CC/C=C\CCC21 (stereo not drawn) | 39.8 | 92.9*
O=C(Nc1ccc(F)c(F)c1)c1cc2n(n1)CCCN(Cc1ccc(F)cc1)C2=O | 2.0 | 6.3
Cc1cccc(-c2cc3n(n2)CCCN(C(=O)c2ccncc2)C3)c1 | 10.5 | -2.3
Nc1cccc(C(=O)Nc2ccccc2)c1 | -1.7 | -5.2
Oc1ccccc1CN1CCCC1 | 1.1 | -1.2
Cc1ccccc1NC(=O)N1CC=C(c2cn(C(C)C)c3ncccc23)CC1 | 26.9 | -5.5
Cc1ccnc(NC(c2ccccc2[N+](=O)[O-])c2ccc3cccnc3c2O)c1 (stereo not drawn) | 99.8* | -3.4
COc1ccc(N2CCN(CC(O)COc3ccccc3C(C)(C)C)CC2)cc1 (stereo not drawn) | 70.7* | 1.6
SMILES | mHTT-CaM PPI inh | Pf apPOL inh
Cc1ccnc(Nc2ccc(N3CCN(C(=O)C4CCCC4)CC3)nn2)c1 | 54.7* | -5.0
COc1cc([N+](=O)[O-])cc2[nH]c(-c3ccccc3)cc12 | -2.0 | -3.2
CC(C)CC(=O)N1CCc2c(c(C(=O)NCc3ccc(F)cc3)nn2C)C1 | 59.0* | -0.8
N=C1NC(=O)C(CC(=O)Nc2ccc(F)cc2)S1 (stereo not drawn) | 5.0 | 2.4
Cc1ccc([C@H]2C[C@H](O)[C@@H](n3cc(-c4ccc(F)cc4)nn3)CN2Cc2cccs2)cc1 | 8.4 | -3.2
Cc1ccc(S(=O)(=O)N=Cc2ccc(F)cc2)cc1 | 23.0 | -0.5
COc1ccccc1NC(=O)c1c(NCc2cccnc2)sc2c1CCCC2 | 71.0* | -22.5
CC(=O)Nc1cccc(N=Cc2cc(Cc3ccccc3)cc([N+](=O)[O-])c2O)c1 | 51.0* | -6.6
Nc1nnnn1/N=C/c1cc(Br)ccc1O | + | /
O=C(Nc1nc2n(n1)C(c1ccccc1)C=C(c1ccc(Cl)cc1)N2)c1ccco1 (stereo not drawn) | 49.0 | 0.5
Cn1nc(C(=O)NCc2ccc(Cl)cc2)c2c1CCN(C(=O)C1CC1)C2 | 82.9* | -5.5
Cc1c(-c2ccc(C3NC(C(=O)O)CS3)o2)cccc1[N+](=O)[O-] (stereo not drawn) | 52.0* | -2.9
CC(C)(C)NC(=O)N1CCC(CNC(=O)Nc2ccc(C(F)(F)F)cc2)CC1 | -10.1 | -11.2
O=S(=O)(Cc1c(Cl)cccc1Cl)c1cccs1 | / | 5.7
Clc1ccc(C2Oc3ccccc3C3=C2C(c2cccs2)n2ncnc2N3)cc1 (stereo not drawn) | 56.0* | -7.7
O=C(C[C@H]1C(=O)N(Cc2cccnc2)C[C@@H]1Cc1ccccc1)Nc1ccc(Br)cc1 | 27.4 | -6.2
CSc1cccc(NC(=O)N2CC3CCCN3c3ccccc32)c1 (stereo not drawn) | 80.6* | -2.1
Cc1ccc(C2CC(c3cccs3)=NN2C(=O)CN(C)C(=O)C2CCC2)cc1 (stereo not drawn) | 50.8* | -2.0
CC(C)(C)N=C1Nc2ncccc2NC12CCN(C(=O)CCc1ccccc1)CC2 | 8.2 | -3.9
CCN(CC)c1ccc(C2NN=C(Cc3ccccc3)S2)cc1 (stereo not drawn) | 85.0* | -14.4
CC(=O)N1CC(=O)NC(=Cc2cccnc2)C1=O | / | 52.4*
Cc1nn2c(=O)/c(=C/c3ccccc3[N+](=O)[O-])sc2nc1=O | 14.0 | -3.0
CN(C)c1nc2cc(C(=O)NC3CCCC3)sc2n1-c1ccc(F)cc1 | 8.5 | 0.3
Cc1ccc(C2C3=C(Nc4ncnn42)c2ccccc2OC3c2cccc([N+](=O)[O-])c2)cc1 (stereo not drawn) | 50.0* | 0.1
COc1ccc(CNC(=O)C2CCN(c3nccnc3Oc3cccc(OC)c3)CC2)cc1 | -0.5 | -3.1
SMILES | mHTT-CaM PPI inh | Pf apPOL inh
COc1ccccc1NC(=O)CSc1nc2[nH]ncc2c(=O)n1-c1ccc(C)c(Cl)c1 | 37.0 | -0.9
O=C(CCS(=O)(=O)Cc1ccccc1Cl)NC1CC1 | -2.0 | -19.4
Cc1cccc(NC(=O)CN2C(=O)C(c3ccc(F)cc3)=NC23CCCC3)c1C | -0.4 | -3.9
COc1ccc(OC)c(C=C2Oc3cc(OC(=O)c4ccco4)ccc3C2=O)c1 | 15.2 | -14.1
COc1ccccc1/C=C1/C(=O)N(c2cccc(Cl)c2)N=C1C | 22.0 | 2.1
COc1ccc(Br)cc1/C=C(\C#N)c1nn(CCO)c(N)c1C#N | 46.9 | -1.1
O=C(O)c1cccc(NS(=O)(=O)c2cc(C(=O)Nc3ccccc3)c(Cl)cc2Cl)c1 | -2.5 | -6.1
CCCN1CCN(C(=O)c2ccnc(N3CCNC(c4ccccc4)C3)c2)CC1 (stereo not drawn) | -0.8 | 1.4
O=C1C(Nc2ccc(O)cc2)=CC(=NS(=O)(=O)c2ccc(Cl)cc2)c2ccccc21 | 98.0* | 0.4
N#Cc1cccc(C(=O)N2CCc3nc[nH]c3C2)c1 | -9.6 | 2.1
COC(=O)c1cnc2nc(C)ccc2c1Nc1ccc(Cl)cc1 | 62.0* | -8.1
Cc1cccc(C2=NN(c3ccccc3)[C@H](CO)[C@H]2C)c1 | -4.6 | -4.3
O=C1OCCN1C(=O)[C@H]1[C@H](c2ccc(F)cc2)C(c2ccccc2)=NN1c1ccccc1 | -32.9 | 0.9
CN(CC(=O)NCCCn1ncccc1=O)c1nc2c(F)cccc2s1 | -13.4 | -6.6
CCCC(=O)NC(c1ccc(C(C)C)cc1)c1cc([N+](=O)[O-])c2cccnc2c1O (stereo not drawn) | 51.4* | -1.9
N#CC1=C(N)C(C#N)(C#N)C(c2cccc(Oc3ccccc3)c2)C2CCCC=C12 (stereo not drawn) | 50.0* | 4.5

From PubChem BioAssay
